Biological target: GST-WRKY1(266-371) (Arabidopsis thaliana, UniProt Q9SI37 266-371)
Assay: universal protein binding microarray (PBM); transcription factors of Arabidopsis thaliana; high values mean tight binding
Conditions: protein: recombinant; tags: GST; dsDNA, one strand shown
Summary of the method: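 Protein amounts were determined by A280 or anti-GST western blot after glutathione–Sepharose 4B purification of GST-tagged proteins induced in cells, with zinc acetate included for zinc-finger proteins. Duplicate runs at 200 to 500 nM final were done on custom all-10-mer Agilent 4 × 180K arrays made double-stranded by primer extension. The normalised enrichment score (E-score) over gapped and ungapped 8-mers is the measure of binding.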

Chain of GST-WRKY1(266-371) (Q9SI37 266-371): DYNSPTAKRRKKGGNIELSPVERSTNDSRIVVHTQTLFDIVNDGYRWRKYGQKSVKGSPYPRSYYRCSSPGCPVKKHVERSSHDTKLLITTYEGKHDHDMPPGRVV

| Sequence | binding signal |
| --- | --- |
| AGTCTTCG | 0.427 E-score |
| GACGGTCA | 0.462 E-score |
| GTCTTTGA | 0.411 E-score |
| AGTCAGAG | 0.44 E-score |
| GGGTCAGA | 0.432 E-score |
| TAGGGTCA | 0.42 E-score |
| GCTGACTA | 0.417 E-score |
| CATTGACC | 0.491 E-score |
| GGTCAGCA | 0.456 E-score |
| CCGGTCAA | 0.493 E-score |
| AGGGTCAG | 0.403 E-score |
| CGTGGACC | 0.444 E-score |
| ACCAGTCA | 0.421 E-score |
| CTATGACC | 0.412 E-score |
| CCCGGTCA | 0.445 E-score |
| GGTCTGAC | 0.441 E-score |
| GTCGGTCA | 0.45 E-score |
| GACCGGTC | 0.445 E-score |
| CGTCTGAC | 0.418 E-score |
| CGGTCAGC | 0.458 E-score |

| Sequence | binding signal |
| --- | --- |
| CGAAGACC | 0.436 E-score |
| ACTCTGAC | 0.437 E-score |
| CGGTCATA | 0.415 E-score |
| CCGGGTCA | 0.443 E-score |
| ATCTTGAC | 0.47 E-score |
| GACGACCA | 0.43 E-score |
| CAAGGTCA | 0.425 E-score |
| CAACGACC | 0.421 E-score |
| CCTTGACC | 0.487 E-score |
| TCGAGTCA | 0.417 E-score |
| CAGGTCAA | 0.484 E-score |
| GCTCTGAC | 0.403 E-score |
| CGATGACC | 0.414 E-score |
| ATGAGTCA | 0.427 E-score |
| ACAGGTCA | 0.443 E-score |
| CGGAGTCA | 0.405 E-score |
| CAAGACCG | 0.405 E-score |
| AGCGGTCA | 0.422 E-score |
| CGGGTCAG | 0.408 E-score |
